Measurements as given in PubChem BioAssay (NCI).
This is part of a sample that, as a whole, favours compounds with a hit. Of some 83,000 tested, about 20% had one in any assay.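 Treatment: one concentration, 48 hours, 96-well format. Scoring: percent growth, with anything below 10 considered active.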 A number with no mark means an inactive call. Calls of active or inactive are those of the source.

The molecules below were run on MDA-MB-468 breast (assay: NCI-60 one-dose screen, 48 h (100 = growth as untreated, 0 = no growth, -100 = all killed)). Details: 10 µM unless noted.
c1ccc2c(c1)Nc1ccncc1S2 showed a growth of 107%. In the case of CC(=C(c1ccc(OCCN2CCCCC2)cc1)c1ccc(OCCN2CCCCC2)cc1)c1ccc(Cl)cc1, the growth is reported as -79.6% (active). With CN1CCc2c(sc3nc4n(-c5ccc(Cl)cc5)c(=O)[nH]n4c(=O)c23)C1 the growth was 114%. In the case of Oc1ccc2c(=S)cc(-c3ccc(Br)cc3)oc2c1O, the growth is reported as -2.5% (active). CCC/C(=N\NC(N)=O)C(OC)OC gave a growth of 103%. CO[C@H]1/C=C/O[C@@]2(C)Oc3c(C)c(O)c4c(c3C2=O)C(=O)C(/C=N/N(c2ccccc2)c2ccccc2)=C(NC(=O)/C(C)=C\C=C\[C@H](C)[C@H](O)[C@@H](C)[C@@H](O)[C@@H](C)[C@H](OC(C)=O)[C@@H]1C)C4=O was tested, and the growth was -2.58% (active). For COc1ccc(-c2nc(SCC(=O)Nc3ccc(C(C)=O)cc3)[nH]c(=O)c2C#N)cc1, the growth was 105%. Cn1cc(-c2csc(-c3cn(CCN)c4ccccc34)n2)c2cccnc21 gave a growth of 23.2%. For O=C(O)c1ccc(-n2cc(CNc3ccc(Cl)cc3)c(-c3ccc(F)cc3)n2)cc1, the growth was 106%. For CCN1C(=O)N[C@H]2[C@@H]3NC(=O)c4ccc(Cl)n4[C@@H]3C[C@]21O, the growth was -6.44% (active). Molecule CCOC(=O)c1c(-c2ccc(Cl)cc2)c(C#N)c2c(C#N)c(N)nn2c1N has a growth of 33.6%. CCCCCCC(C)CC1=C(O)c2ccccc2C(=O)C1=O (stereo not drawn) was tested, and the growth was 1.43% (active). COc1ccc(NC(=O)CSc2oc(-c3ccccc3)nc2S(=O)(=O)c2ccc(Cl)cc2)c(OC)c1 gave a growth of 57.8%.
